Experimental data from PubChem BioAssay (Tox21).
Where “and” joins values, the source holds several entries; their conditions need not be identical. Equal values may be shown once. Inconclusive results are not listed. Calls of active or inactive are those of the source. Unless noted, the call rests on the fitted dose curve; in most records, active means well fitted curve in the direction sought with a large enough effect in the repeat runs; inconclusive means weak or mixed curves; inactive means no such curve, though single readings can be large; an effect the other way counts as inactive or inconclusive.

Experiments:
[1] = qHTS assay to identify small molecule agonists of the hypoxia (HIF-1) signaling pathway - cell viability counter screen (AID 1224844; calls by dose curve; further: nearly all actives have a fitted effect of over 50% in size)
How it was run: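 Multiplexed with the HRE beta-lactamase assay, this viability read used CellTiter-Glo luminescence (30 min, RT) on HRE-bla ME-180 cells treated 17 hrs with compounds in 0.5% dialyzed FBS medium.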

[2] = qHTS assay to identify small molecule agonists of H2AX (AID 1224845; active means well fitted activation curve with a large enough effect in the signal ratio in the repeat runs, not every such curve was filed as active; the % refers to the signal ratio)
How it was run: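 Wild-type CHO-K1 cells, plated overnight, exposed 3hr at 37C to 15 concentrations (0.76% DMSO final). Lysed, then HTRF anti-pH2AX (S139) cryptate and anti-H2AX-d2 antibodies, 24 hr room temperature; 665/620 nm emission read.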

[3] = qHTS assay to identify small molecule agonists of the hypoxia (HIF-1) signaling pathway (AID 1224846; active means well fitted activation curve with a large enough effect in the signal ratio in the repeat runs, not every such curve was filed as active; the % refers to the signal ratio)
How it was run: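 Hypoxia-pathway activation was scored as increased beta-lactamase from an HRE-controlled reporter in ME-180 cells; plated at 2,000 cells per well with 0.5% dialyzed FBS, they were exposed 17 hrs to compounds and then given CCF4-AM.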

[4] = qHTS assay to identify small molecule agonists of H2AX - cell viability counter screen (AID 1224847; calls by dose curve; further: top concentration of the series differs between compounds; nearly all actives have a fitted effect of over 30% in size)
How it was run: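 Cytotoxicity counter screen in wild-type CHO-K1 cells: a 3 hr compound treatment at 37C across 15 concentrations, followed by CellTiter-Glo luminescence to gauge viable cells.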

[5] = qHTS RealTime-Glo MT Cell Viability Assay in HepG2 cells - 24 hour (AID 1224867); further: nearly all actives have a fitted effect of over 50% in size
How it was run: (§1)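 Compound treatment began 5 h after plating HepG2 cells (600/well) with NanoLuc luciferase and prosubstrate. Plates stayed at 37 C for 40 h; luminescence was captured at six time points, 0 h through 40 h.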

[6] = qHTS RealTime-Glo MT Cell Viability Assay in HEK293 cells - 32 hour (AID 1224868); further: top concentration of the series differs between compounds; nearly all actives have a fitted effect of over 50% in size
How it was run: (§2)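 Quantitative high-throughput screen of the Tox21 10K library in HEK293: cells and RealTime-Glo reagents plated together, compound added at 5 h, luminescence monitored through 40 h at 37 C.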

[7] = A CellTox Green Cytotoxicity Assay to monitor cytotoxicity in HEK293 cells - 0 hour (AID 1224869); further: nearly all actives have a fitted effect of over 50% in size
How it was run: (§3)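 Seeding of HEK293 cells together with cytotoxicity dye preceded a 5 h incubation at 37 C/5% CO2. Test compounds in DMSO were then added and fluorescence monitored across 40 h.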

[8] = qHTS RealTime-Glo MT Cell Viability Assay in HepG2 cells - 40 hour (AID 1224870); further: nearly all actives have a fitted effect of over 50% in size
How it was run: (§4)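 HepG2 cells (600/well) mixed with RealTime-Glo MT reagent, settled 5 h at 37 C/5% CO2 before compound addition. Nonlytic NanoLuc luminescence from viable-cell prosubstrate reduction read repeatedly during 40 h treatment at 37 C.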

[9] = A CellTox Green Cytotoxicity Assay to monitor cytotoxicity in HEK293 cells - 40 hour (AID 1224871); further: nearly all actives have a fitted effect of over 45% in size
How it was run: as §3

[10] = qHTS RealTime-Glo MT Cell Viability Assay in HEK293 cells - 16 hour (AID 1224872)
How it was run: as §2

[11] = qHTS RealTime-Glo MT Cell Viability Assay in HepG2 cells - 8 hour (AID 1224873); further: nearly all actives have a fitted effect of over 55% in size
How it was run: as §4

[12] = qHTS RealTime-Glo MT Cell Viability Assay in HEK293 cells - 40 hour (AID 1224874); details: RealTime-Glo luminescence; max response: active compounds read low; further: nearly all actives have a fitted effect of over 50% in size
How it was run: (§5)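 Tox21 screen in HEK293 using RealTime-Glo MT chemistry, with cells and reagent co-dispensed. Luminescence proportional to viable cell number was captured at intervals during 40 h compound exposure at 37 C.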

[13] = A CellTox Green Cytotoxicity Assay to monitor cytotoxicity in HEK293 cells - 24 hour (AID 1224875); further: nearly all actives have a fitted effect of over 45% in size
How it was run: as §3

[14] = A CellTox Green Cytotoxicity Assay to monitor cytotoxicity in HepG2 cells - 16 hour (AID 1224876); further: nearly all actives have a fitted effect of over 45% in size
How it was run: (§6)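 Nonlytic assay: viable cells exclude the dye, so fluorescence scales with cell death. HepG2 at 600 cells/well, compounds added after 5 h, signal read across 40 h.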

[15] = qHTS RealTime-Glo MT Cell Viability Assay in HepG2 cells - 32 hour (AID 1224877); further: nearly all actives have a fitted effect of over 55% in size
How it was run: as §1

[16] = A CellTox Green Cytotoxicity Assay to monitor cytotoxicity in HepG2 cells - 24 hour (AID 1224878); further: nearly all actives have a fitted effect of over 45% in size
How it was run: as §6

[17] = A CellTox Green Cytotoxicity Assay to monitor cytotoxicity in HepG2 cells - 40 hour (AID 1224879); further: nearly all actives have a fitted effect of over 40% in size
How it was run: as §6

[18] = qHTS RealTime-Glo MT Cell Viability Assay in HEK293 cells - 0 hour (AID 1224880)
How it was run: as §5

[19] = qHTS assay to identify small molecule antagonists of the estrogen related receptor (ERR) signaling pathway from Tox21 library (AID 1224848); further: nearly all actives have a fitted effect of over 50% in size
How it was run: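 Luminescent reporter read-out (ONE-Glo) from NTP's ERR cell line after 18 h treatment at 37 C with DMSO-dissolved Tox21 compounds; cells pre-plated 6 h beforehand at 2,000 per well.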

[20] = qHTS assay to identify small molecule agonists of the estrogen related receptor (ERR) signaling pathway from Tox21 library (AID 1224849; calls by dose curve; further: nearly all actives have a fitted effect of over 15% in size); details: ERR reporter cell line, ONE-Glo luciferase, 18 h; at 92.4 µM (top of the series)
How it was run: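 Six hours post-seeding at 37 C/5% CO2, ERR cells receive DMSO-solubilised compounds; after 18 h at 37 C, ONE-Glo reagent is applied and luminescence recorded.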
On the % scale 0 is the no-effect control and ±100 the full control effect.

OCc1ccc(Cl)cc1Cl
inactive: Potency [1] | Potency [2] | outcome [3] | Potency [4] | Potency [5] | Potency [6] | Potency [7] | Potency [8] | Potency [9] | Potency [10] | Potency [11] | max response [12] 3.27% and 4.82% | Potency [13] | Potency [14] | Potency [15] | Potency [16] | Potency [17] | Potency [18]

CC1(C)C(=O)N(Cl)C(=O)N1Cl
inactive: Potency [1] | Potency [2] | outcome [3] | Potency [4] | Potency [5] | Potency [6] | Potency [7] | Potency [8] | Potency [9] | Potency [10] | Potency [11] | max response [12] 1.41% and 7.94% | Potency [13] | Potency [14] | Potency [15] | Potency [16] | Potency [17] | Potency [18]

CCOC(=O)CC(=O)OCC
inactive: Potency [1] | Potency [2] | outcome [3] | Potency [4] | Potency [5] | Potency [6] | Potency [7] | Potency [8] | Potency [9] | Potency [10] | Potency [11] | max response [12] 5.3% and 0.825% | Potency [13] | Potency [14] | Potency [15] | Potency [16] | Potency [17] | Potency [18]

CCCCCCCCCCCCCC(=O)O
inactive: Potency [1] | Potency [2] | outcome [3] | Potency [4] | Potency [19] | activity change, positive = activation [20] -1.8% and -13.1% | Potency [5] | Potency [6] | Potency [7] | Potency [8] | Potency [9] | Potency [10] | Potency [11] | Potency [13] | Potency [14] | Potency [15] | Potency [16] | Potency [17] | Potency [18]

Cc1ccccc1Cl
inactive: Potency [1] | Potency [2] | outcome [3] | Potency [4] | Potency [5] | Potency [6] | Potency [7] | Potency [8] | Potency [9] | Potency [10] | Potency [11] | max response [12] 1.86% | Potency [13] | Potency [14] | Potency [15] | Potency [16] | Potency [17] | Potency [18]

CC/C=C(\C(=O)N[C@@H]1C(=O)N2C(C(=O)OCOC(=O)C(C)(C)C)=C(COC(N)=O)CS[C@H]12)c1csc(N)n1
inactive: Potency [1] | Potency [2] | outcome [3] | Potency [4] | Potency [5] | Potency [6] | Potency [7] | Potency [8] | Potency [9] | Potency [10] | Potency [11] | max response [12] 11.8% and 8.9% | Potency [13] | Potency [14] | Potency [15] | Potency [16] | Potency [17] | Potency [18]

CCCN(CCC)C(=O)SCC
inactive: Potency [1] | Potency [2] | outcome [3] | Potency [4] | Potency [5] | Potency [6] | Potency [7] | Potency [8] | Potency [9] | Potency [10] | Potency [11] | max response [12] 1.3% and 0.597% | Potency [13] | Potency [14] | Potency [15] | Potency [16] | Potency [17] | Potency [18]

C=C(C)CC(C)(C)C
inactive: Potency [1] | Potency [2] | outcome [3] | Potency [4] | Potency [5] | Potency [6] | Potency [7] | Potency [8] | Potency [9] | Potency [10] | Potency [11] | max response [12] 7.8% and -7.58% | Potency [13] | Potency [14] | Potency [15] | Potency [16] | Potency [17] | Potency [18]

CC[N+](CC)(CC(=O)Nc1c(C)cccc1C)Cc1ccccc1
inactive: Potency [1] | Potency [2] | outcome [3] | Potency [4] | Potency [5] | Potency [6] | Potency [7] | Potency [8] | Potency [9] | Potency [10] | Potency [11] | max response [12] -15.4% and 1.42% | Potency [13] | Potency [14] | Potency [15] | Potency [16] | Potency [17] | Potency [18]

CCCCC(=O)O
inactive: Potency [1] | Potency [2] | outcome [3] | Potency [4] | Potency [5] | Potency [6] | Potency [7] | Potency [8] | Potency [9] | Potency [10] | Potency [11] | max response [12] 6.05% and 6.12% | Potency [13] | Potency [14] | Potency [15] | Potency [16] | Potency [17] | Potency [18]

Cc1cc(CC(=O)O)n(C)c1C(=O)c1ccc(Cl)cc1
inactive: Potency [1] | Potency [2] | outcome [3] | Potency [4] | Potency [5] | Potency [6] | Potency [7] | Potency [8] | Potency [9] | Potency [10] | Potency [11] | max response [12] -0.154% and 2.14% | Potency [13] | Potency [14] | Potency [15] | Potency [16] | Potency [17] | Potency [18]

CC(C)=CCC/C(C)=C/C=O
inactive: Potency [1] | Potency [2] | outcome [3] | Potency [4] | Potency [5] | Potency [6] | Potency [7] | Potency [8] | Potency [9] | Potency [10] | Potency [11] | max response [12] 4.59% and 11.5% | Potency [13] | Potency [14] | Potency [15] | Potency [16] | Potency [17] | Potency [18]

CC(C)c1ccc(C(C)C)cc1
inactive: Potency [1] | Potency [2] | outcome [3] | Potency [4] | Potency [5] | Potency [6] | Potency [7] | Potency [8] | Potency [9] | Potency [10] | Potency [11] | max response [12] 6.04% and 0.0055% | Potency [13] | Potency [14] | Potency [15] | Potency [16] | Potency [17] | Potency [18]
